Screens deposited in PubChem by National Center for Advancing Translational Sciences (NCATS).
Luciferase inh: firefly luciferase inhibition | purified firefly luciferase, luminescence, 8 min | Potency, µM (highest dose often 57.1 µM), usual class: inhibitors | P08659 | 72,000 tested, 2.2% active; note: nearly all actives have a fitted effect of over 40% in size
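Compounds were tested as concentration series (qHTS) against purified P. pyralis luciferase with luciferin and 10 uM ATP in 50 mM imidazole pH 7.2, 50 mM KCl, 7 mM MgCl2, 0.01% Tween 20, 0.05% BSA. Luminescence was read after 8 min at ambient temperature.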
PK Bst: pyruvate kinase (B. stearothermophilus) modulation | AID 361 | Potency, µM | 51,000 tested, 1.2% active | purified pyruvate kinase, luminescence ATP production; ribose 5-phosphate activator present at AC10; in the data active = potency below about 11 µM; inconclusive = mostly about 12 µM to 25 µM;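 the screen sought inhibitors and activators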
TSHR ag: TSH receptor (human) agonism | P16473 | HEK293-CNG-TSHR cells (CNG channel as cAMP sensor), membrane potential dye, cAMP | Potency, µM (doses to about 57.1 µM), most hits filed as activators | 73,000 tested, 0.48% active | AID 926; active = well fitted activation curve with a large enough effect in the main read-out, with a control signal flat, not every such curve was filed as active; inconclusive = small, poorly fitted or top-dose-only effect, or a change in a side signal; inactive = no such curve, though single readings can be large or run the other way; reference of the percent scale not stated here;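 note: the control signal comes from parental cells without the receptor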
Target sequence (P16473 whole entry, looked up): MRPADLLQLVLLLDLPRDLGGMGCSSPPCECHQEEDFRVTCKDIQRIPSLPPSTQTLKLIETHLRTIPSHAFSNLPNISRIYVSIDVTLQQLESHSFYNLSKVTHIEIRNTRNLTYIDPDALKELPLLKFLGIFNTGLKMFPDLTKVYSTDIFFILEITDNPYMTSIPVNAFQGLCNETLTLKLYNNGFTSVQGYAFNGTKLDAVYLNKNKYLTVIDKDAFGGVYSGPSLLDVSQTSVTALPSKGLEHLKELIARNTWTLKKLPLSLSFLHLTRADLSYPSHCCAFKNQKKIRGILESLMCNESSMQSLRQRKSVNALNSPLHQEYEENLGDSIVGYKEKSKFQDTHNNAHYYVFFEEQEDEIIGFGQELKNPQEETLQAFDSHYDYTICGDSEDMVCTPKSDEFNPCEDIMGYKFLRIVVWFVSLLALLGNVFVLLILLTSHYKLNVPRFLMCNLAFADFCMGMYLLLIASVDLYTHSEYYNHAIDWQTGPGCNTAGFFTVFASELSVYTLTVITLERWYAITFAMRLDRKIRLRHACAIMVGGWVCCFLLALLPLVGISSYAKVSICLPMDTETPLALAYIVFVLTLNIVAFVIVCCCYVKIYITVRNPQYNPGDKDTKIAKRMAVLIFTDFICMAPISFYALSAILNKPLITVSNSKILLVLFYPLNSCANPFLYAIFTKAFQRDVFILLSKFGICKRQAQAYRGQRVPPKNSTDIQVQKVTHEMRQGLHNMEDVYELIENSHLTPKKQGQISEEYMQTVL
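cAMP rise detected as CNG-channel membrane depolarization by fluorescent dye (emission 590 nm), 30 min after compound, following 60 min dye loading containing 100 uM RO 20-1724 at room temperature. Cells: TSHR/CNG HEK 293, with parental CNG HEK 293 as control.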
HEK293 cAMP cs: counter-screen for TSHR agonists: cAMP increase in parental HEK293; 73,000 tested, 2.5% active; Potency, µM (series often up to 57.1 µM), actives largely listed as activators; parental HEK293 CNG cAMP sensor, membrane potential fluorescence; note: nearly all actives have a fitted effect of over 55% in size
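Parental HEK 293 cells stably expressing a modified CNG channel (no TSHR) report cAMP rise as membrane depolarization. Membrane potential dye with 100 uM RO 20-1724 was loaded for 60 min at room temperature, then compound added for 30 min; fluorescence read at 590 nm.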
Numbers stand for hits; [ ] = dose if it differs, or a comment. Sampled rows, rich in hits. Any-hit rate of the full collection: about 5.2%. Unless noted, calls come from the whole dose curve; as a rule, active = well fitted curve in the direction sought with a large enough effect; inconclusive = small, poorly fitted or top-dose-only effect, or another doubt; inactive = no such curve, though single readings can be large; an effect the other way counts as inactive or inconclusive.

Cc1cc(C)cc(Nc2ncc3c(n2)CCCC3=O)c1 was read as Luciferase inh 13µM, TSHR ag inconclusive and HEK293 cAMP cs inconclusive.
O=C(NCCc1ccccc1)C1CCN(C(=O)c2sccc2-n2cccc2)CC1 was read as Luciferase inh inactive, TSHR ag inactive and HEK293 cAMP cs inactive.
`Cc1occc1C(=O)Nc1ccc2c(c1)CCC2` gave Luciferase inh 25µM, TSHR ag inactive and HEK293 cAMP cs inactive.
For Cc1ccnc(Nc2nc(-c3c(C)nc4sccn34)cs2)c1 the results were Luciferase inh 16µM, PK Bst 11, TSHR ag inactive and HEK293 cAMP cs inactive.
For CCOC(=O)c1c(NC(=O)Cn2c(C)nc3ccccc32)sc2c1CCC2 the results were Luciferase inh inactive, PK Bst inactive, TSHR ag 25.1µM and HEK293 cAMP cs inactive.
`CC(C)NC(=O)NC(=O)COc1ncnc2sccc12` gave Luciferase inh inactive, PK Bst inactive, TSHR ag inactive[11.4 µM] and HEK293 cAMP cs inactive.
`O=C(Nc1ccccc1)c1cc([N+](=O)[O-])ccc1Cl` gave Luciferase inh inconclusive, TSHR ag inconclusive and HEK293 cAMP cs inactive.
For COc1ccc(C(C)=O)cc1CSc1nc2ccccc2o1 the results were Luciferase inh inactive, PK Bst inactive, TSHR ag inconclusive and HEK293 cAMP cs 25.1µM.
`COc1cc(C)nc(Nc2nc(C)c(C(C)=O)s2)n1` gave Luciferase inh inactive and PK Bst inactive.
`CN=CC1=C(O)c2ccccc2C1=O` gave Luciferase inh inactive, TSHR ag inconclusive and HEK293 cAMP cs inconclusive.
Screening CN(C)Cc1ccccc1-c1nccc(N(C)Cc2ccco2)n1 returned Luciferase inh inactive[2.29 µM], TSHR ag inconclusive and HEK293 cAMP cs 32µM.
`CCCCC(=O)Nc1cc2nn(-c3ccc(OC)cc3)nc2cc1C` gave Luciferase inh inactive, PK Bst inactive, TSHR ag inactive and HEK293 cAMP cs inactive.
CC(=O)Nc1cccc(NC(=O)Nc2ccc(C(C)=O)cc2)c1 was read as Luciferase inh 13µM, PK Bst inactive, TSHR ag inactive and HEK293 cAMP cs inactive.
For CC1CN(S(=O)(=O)c2cn(C)c(=O)n(C)c2=O)CC(C)O1 (stereo unspecified) the results were Luciferase inh inactive, TSHR ag 40µM and HEK293 cAMP cs inactive.
For CC(NC(=O)C1CCN(c2nnc(-n3cccc3)s2)CC1)C12CC3CC(CC(C3)C1)C2 (stereo unspecified) the results were Luciferase inh inactive, PK Bst 8.2, TSHR ag inactive and HEK293 cAMP cs inactive.
`COc1ccccc1OCCn1cc(C(=O)c2ccco2)c2ccccc21` gave Luciferase inh inactive, PK Bst inactive, TSHR ag inconclusive and HEK293 cAMP cs 25µM.
CNc1nc2sc3c(c2c(=O)n1C)CC(C)(C)SC3 was read as Luciferase inh inactive, TSHR ag inactive and HEK293 cAMP cs inactive.
Screening COc1ccc(-c2nnc3sc(-c4cccs4)nn23)cc1OC returned Luciferase inh inactive, PK Bst 2.6, TSHR ag inactive and HEK293 cAMP cs inactive.
CCCOc1ccc2ccccc2c1/C=N/n1c(C)nnc1-n1nc(C)cc1C was read as Luciferase inh inactive, TSHR ag inconclusive and HEK293 cAMP cs 4µM.
Screening NC(=O)CSc1ncc(-c2ccccc2)[nH]1 returned Luciferase inh inactive, PK Bst inactive, TSHR ag inactive and HEK293 cAMP cs inactive.
`N#CCCN1CCN(C(=S)c2ccc(-c3ccc(Cl)c(Cl)c3)o2)CC1` gave Luciferase inh inactive, PK Bst inactive, TSHR ag inactive and HEK293 cAMP cs inactive.
`COc1ccc(OC)c(C2=C[N+](=O)C(C)(C)C(C)(C)N2[O-])c1` gave Luciferase inh inactive, PK Bst inactive, TSHR ag inactive and HEK293 cAMP cs inactive.
`CCOC(=O)c1ccc(N2C(=O)c3n[nH]c(C)c3C2c2ccc(OC)cc2)cc1` (stereo unspecified) gave Luciferase inh inactive, PK Bst inactive, TSHR ag inconclusive and HEK293 cAMP cs inconclusive.
Screening COc1ccc(CCn2c(C)cc(C(=O)CSc3nnc(N)s3)c2C)cc1 returned Luciferase inh inactive, PK Bst inactive, TSHR ag inconclusive and HEK293 cAMP cs 25µM.
Screening CC(C)C(c1nnnn1Cc1ccc(F)cc1)N1CCN(Cc2ccc3c(c2)OCO3)CC1 (stereo unspecified) returned Luciferase inh inactive, PK Bst inactive, TSHR ag inactive and HEK293 cAMP cs inactive.
CCC(C)(C)NC(=O)C(c1ccc(C)o1)N(Cc1cccs1)C(=O)Cn1nnc2ccccc21 (stereo unspecified) was read as Luciferase inh inactive, PK Bst inactive, TSHR ag inconclusive and HEK293 cAMP cs 16µM.
O=C(c1ccc2nc(N3CCOCC3)sc2c1)N1CCCC1 was read as Luciferase inh inactive, TSHR ag inconclusive and HEK293 cAMP cs inactive.
Screening CCCn1c(SCC(N)=O)nc2c(c1=O)C1(CCCC1)Cc1ccccc1-2 returned Luciferase inh inactive and PK Bst inactive.
For Cc1nc(-n2nnc3ccccc32)c2c3c(sc2n1)CCCC3 the results were Luciferase inh inactive, PK Bst inactive, TSHR ag inconclusive and HEK293 cAMP cs 20µM.
Screening CCOc1ccccc1NC(=O)N1CCCC1C(=O)Nc1ccc(-n2cnnn2)c(C)c1 (stereo unspecified) returned Luciferase inh inactive, PK Bst inactive, TSHR ag 20µM and HEK293 cAMP cs inactive.
For Clc1ccc(-n2nnnc2-c2ccccc2)cc1Cl the results were Luciferase inh inactive, TSHR ag inconclusive and HEK293 cAMP cs 25µM.
COc1ccc(C(=O)N2CCC3(CC2)CN(c2ccncc2)C3)cc1 was read as Luciferase inh inactive[11.4 µM], TSHR ag inactive and HEK293 cAMP cs inactive.
CCSc1nnc(NC(=O)c2cc3c(s2)CCCC3)s1 was read as HEK293 cAMP cs inactive.
Screening c1c2c(cc3sc(N4CCCCC4)nc13)OCO2 returned Luciferase inh 6.3µM, PK Bst 6.2, TSHR ag inactive and HEK293 cAMP cs inactive.
`Cc1nn(C(=O)c2ccc3c(c2)OCO3)c(N)c1-c1ccccc1` gave Luciferase inh 2µM, TSHR ag inactive[11.4 µM] and HEK293 cAMP cs inactive.
Screening O=C(OCC(=O)N1CCCCC1)c1cc2ccccc2cc1O returned Luciferase inh inactive, PK Bst inactive, TSHR ag inactive and HEK293 cAMP cs inactive.
Screening Cn1c(=NC(=O)C2CCN(S(=O)(=O)c3cccs3)CC2)sc2ccccc21 returned Luciferase inh inactive, PK Bst inactive, TSHR ag 25µM and HEK293 cAMP cs inactive.
Screening CC(C#N)Sc1ncnc2sc3c(c12)CCC3 (stereo unspecified) returned Luciferase inh inactive, TSHR ag inconclusive and HEK293 cAMP cs 25µM.
Screening CSc1nnc(-c2ccccc2)o1 returned Luciferase inh inactive, TSHR ag inactive and HEK293 cAMP cs inactive.
